The panel holds about 83,000 compounds, 20% with a hit somewhere; the sample as a whole holds those more often.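 Negative percent growth values reflect cell death: -40 means 40% of the cells present at the start died, and -100 means all died.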 A number with no mark means an inactive call. Calls of active or inactive are those of the source. Rule for the calls: active = growth percent below 10; inactive = the rest.
Assays:
Assay in all cases: NCI-60 one-dose screen, 48 h (100 = growth as untreated, 0 = no growth, -100 = all killed)
Details in all cases: 10 µM unless noted
NCI-H23 lung = tested on: NCI-H23 lung
NCI-H226 lung = tested on: NCI-H226 lung
NCI-H322M lung = tested on: NCI-H322M lung
HOP-62 NSCLC = tested on: HOP-62 NSCLC
NCI-H460 lung = tested on: NCI-H460 lung
HOP-92 NSCLC = tested on: HOP-92 NSCLC
NCI-H522 lung = tested on: NCI-H522 lung
A549/ATCC NSCLC = tested on: A549/ATCC NSCLC
786-0 renal = tested on: 786-0 renal
COLO 205 colon = tested on: COLO 205 colon

SMILES | growth (NCI-H23 lung) | growth (NCI-H226 lung) | growth (NCI-H322M lung) | growth (HOP-62 NSCLC) | growth (NCI-H460 lung) | growth (HOP-92 NSCLC) | growth (NCI-H522 lung) | growth (A549/ATCC NSCLC) | growth (786-0 renal) | growth (COLO 205 colon)
COc1ccc(-c2cc3c(C)nc(N)nc3n(C3CCC(OCCO)CC3)c2=O)cn1 (stereo not given) | 15% | -0.55% (active) | -36.4% (active) | -21.9% (active) | 6.78% (active) | -32.2% (active) | -1.92% (active) | -38.4% (active) | -24.1% (active) | -61.1% (active)
COc1ccc(-c2nc(N)ncc2Oc2ccccc2OC)c(O)c1 | 38.8% | 73.5% | 50.5% | 27.9% | 16.4% | 49.2% | 28.7% | 35.7% | 37% | 2.73% (active)
c1ccc2c(c1)CCN(NCCN1CCCC1)C2 | 86.7% | 88.8% | 98.2% | 75.4% | 107% | 80.4% | 91.3% | 85.5% | 101% | 91.8%
CC[C@H](CO)Nc1nc(NCc2ccccc2)c2ncn(C(C)C)c2n1 | 63.5% | 76% | 61.3% | 48.2% | 47.8% | 65.4% | 48.8% | 56% | 57.6% | 47.1%
Cc1sc2c(c1C)c(=O)nc1c(-c3nc4ccccc4s3)n[nH]n12 | 88.7% | 87.4% | 96.2% | 90.1% | 96.7% | 88.7% | 90.8% | 97.2% | 105% | 103%
NC1(c2ccc(-c3nc4ccn5c(=O)[nH]nc5c4cc3-c3ccccc3)cc2)CCC1 | 73.5% | 67.7% | 59.2% | 50.3% | 23.6% | 23.2% | 5.02% (active) | 32.8% | 9.74% (active) | -19.8% (active)
CN1CCN(CCOc2cc(OC3CCOCC3)c3c(Nc4c(Cl)ccc5c4OCO5)ncnc3c2)CC1 | 81.4% | 100% | 2.76% (active) | 29.7% | 89.9% | 35.3% | 11.5% | 24.8% | 48.1% | 42.5%
O=C(NO)c1ccc(Cn2c(=O)n(-c3ccccc3F)c(=O)c3ccccc32)cc1 | -40.4% (active) | 17.6% | 26.2% | 8.43% (active) | 19% | 23.2% | -60.3% (active) | 5.07% (active) | 33.3% | -58.3% (active)
COc1ccc(C2CC(=O)c3c(O)c(OC)c(OC)c(OC)c3O2)cc1O (stereo not given) | 33.8% | 89.2% | 44.3% | 61.9% | 3.01% (active) | 79.5% | 13.1% | 28.7% | 49% | 67.3%
CCCCCCCCCCCC[n+]1ccccc1 | 8.58% (active) | 24.4% | 55.7% | -8.28% (active) | 3.69% (active) | -24.8% (active) | 1.19% (active) | 9.04% (active) | -16.8% (active) | -74% (active)
Cc1cc(N(CCNc2ccnc3cc(Cl)ccc23)Cc2cccs2)nc(Cl)n1 | 0.24% (active) | -30.2% (active) | -24.7% (active) | -29.4% (active) | -10.7% (active) | -27.9% (active) | -49.1% (active) | 15.8% | -97.6% (active) | -75.3% (active)
CO[C@@H](C(=O)N1Cc2[nH]nc(NC(=O)c3ccc(N4CCN(C)CC4)cc3)c2C1)c1ccccc1 | 36.8% | 37.3% | -0.392% (active) | -6.89% (active) | 4.44% (active) | -63.8% (active) | 12.6% | 19.1% | 10.7% | -88.2% (active)
N#Cc1c(-c2ccc(C(F)(F)F)cc2)cc(NCC2CCS(=O)(=O)CC2)n2c1nc1ccccc12 | 88.8% | 93.7% | 100% | 86.4% | 96.8% | 80.9% | 64.5% | 77% | 84.6% | 96.6%
COc1cccc(NC(=O)Nc2ccc(Nc3ncnc4sc5c(c34)CCN(C(=O)CCl)C5)cc2)c1 | 96.7% | 88.9% | 96.8% | 88.7% | 98.1% | 97.1% | 71.6% | 91% | 103% | 104%
ClCc1ccc(-c2ccc(Cn3cnc4c(Cl)nc(Cl)nc43)cc2)cc1 | 29.8% | 68.3% | 48.4% | -15.9% (active) | 7.18% (active) | -77.9% (active) | -20.6% (active) | -41.5% (active) | 13.2% | 35.3%
O=C1C=CC2(NN=C(c3ccccc3)N2c2ccc(Cl)cc2)c2cccc(O)c21 (stereo not given) | 13.6% | 60.5% | 89.5% | 26.5% | 64.3% | 125% | 51.1% | 22.3% | 93.4% | 94.5%
O=C(Cc1ccc(/C=C/C(=O)c2ncc[nH]2)cc1)Nc1ccc(Br)cc1 | 34.8% | 46.5% | 58.1% | 3.97% (active) | -3.31% (active) | 77.4% | 13.2% | 39.4% | -27% (active) | 20.7%
Cn1ccnc1C(=O)/C=C/c1ccc(CC(=O)Nc2ccc(S(F)(F)(F)(F)F)cc2)cc1 | -12.7% (active) | -15.3% (active) | -5.16% (active) | -73% (active) | -37.9% (active) | 5.09% (active) | -51.1% (active) | -33.7% (active) | -82.7% (active) | -55.2% (active)
O=C(Cn1ccnc1)Nc1ccc(-c2nc3ccccc3s2)cc1 | 57.4% | 66.6% | 98.3% | 83.8% | 79.8% | 75.8% | 74.7% | 70.3% | 78% | 80.8%
Cc1cc2c(F)c(Oc3ncnn4cc(OC[C@@H](C)OC(=O)[C@H](C)N)c(C)c34)ccc2[nH]1 | 27.6% | 50.2% | 41.1% | 34.8% | 38.7% | 39.2% | 58.1% | 35.8% | 72.3% | -6.99% (active)
FC(F)c1nc2ccccc2n1-c1nc(N2CCOCC2)nc(N2CCOCC2)n1 | 0.202% (active) | -3.17% (active) | -22.6% (active) | -15.1% (active) | 7.27% (active) | -32.2% (active) | -1.95% (active) | -17.2% (active) | -32.8% (active) | -25.1% (active)
O=C(Nc1ccc(C(=O)Nc2ccc(C3=NCCCN3)cc2)cc1)Nc1ccc(C2=NCCCN2)cc1 | 63% | 67.9% | 84.8% | 87.1% | 75% | 80.5% | 71.6% | 75.9% | 96.7% | 105%
COC[C@@H](C)n1c(C2CCOCC2)nc2c1C1C=C(OC)C(c3c(C)noc3C)=CC1N=C2 (stereo not given in full) | 48.5% | 65.1% | 40.7% | 51.5% | 59.4% | 11.1% | -1.23% (active) | 42.6% | 48.6% | 31.9%
NS(=O)(=O)c1ccc(CCN2C(=O)/C(=C\c3ccc(Cl)cc3)C=C2c2ccc3ccccc3c2)cc1 | 95.4% | 80.8% | 92.4% | 72% | 102% | 94% | 60.9% | 62% | 93.4% | 100%
CC(C)[C@@H](C)/C=C/[C@@H](C)[C@H]1CCC2=C3C=CC4=CC(=O)CC[C@]4(C)[C@H]3CC[C@@]21C | 96% | 93.2% | 93.9% | 104% | 107% | 86.6% | 67.2% | 77.4% | 101% | 105%
